An excerpt weighted towards active compounds, which were near 6.8% of everything screened.
A340 absorber: compound absorbs light at 340 nm; 65,000 tested, under 10 active; compound absorbance at 340 nm, fold over control; fold change at 10 µM; AID 708;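 active = at 10 µM dose, initial 340 nm absorbance at least 2 fold that of control wells; inactive = change under 2 fold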;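 note: initial absorbance extrapolated from kinetic A340 decline of NADH oxidation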
NADH coupling: inhibitors of enzymes used to reach an NAD/NADH endpoint; coupled PK/LDH NADH assays, four targets; IC50, µM (titrated, usually from 10 µM), for inactives: top-dose inhibition; hit rate 0.02% among 65,000; AID 774;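 active = single-dose screening hits from any of four coupled enzyme assays that gave an IC50 when retested across doses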;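 note: the DPM-DC format reads NADH fluorescence rather than 340 nm absorbance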
Fluor 339 460: intrinsic fluorescence of library compounds, ex339/em460 – biochemical, MLSMR library, data from DPM-DC assay, artefact control, profiling panel; compound autofluorescence, ex339/em460 nm, NADH buffer; active compounds read high; 1 = no-compound wells, NADH background; fluorescence fold increase at 10 µM; AID 709; hit rate 5.5% among 65,000;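 active = at 10 µM, mean starting fluorescence two-fold or more over control wells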;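 note: signal is the first read of a kinetic run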
MK inhibit: blocks S. pneumoniae mevalonate kinase. inhibition, % at 10 µM. hit rate 0.48% among 65,000. purified MK, PK/LDH-coupled NADH absorbance 340 nm;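 active = ranked among the strongest by inhibition in the single 10 µM screen, a fixed top-ranked set picked for dose follow-up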
Spn DPM-DC inh: inhibitors of Streptococcus pneumoniae diphosphomevalonate decarboxylase; purified DPM-DC, PK/LDH coupled NADH fluorescence; calls only at 10 µM; hit rate 0.49% among 65,000; AID 556;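 active = the 320 compounds with the highest percent inhibition in the single-dose primary screen, excluding strongly autofluorescent ones, cut at about 32% in these data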;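 note: kinetic rate of NADH fluorescence loss reporting ADP formed by the decarboxylase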
Spn PMK inh: inhibitors of Streptococcus pneumoniae phosphomevalonate kinase. purified PMK, PK/LDH-coupled NADH absorbance 340 nm. inhibition, % at 10 µM. hit rate 0.49% among 65,000;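 active = top-ranked compounds by inhibition in the single 10 µM screen, taking a fixed number of the strongest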;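 note: 0% = full reaction with DMSO carrier and 100% = background rate without enzyme reaction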
An asterisk follows results filed as active; i = inactive; . = no result shown; + = active, no number.

SMILES | A340 absorber | NADH coupling | Fluor 339 460 | MK inhibit | Spn DPM-DC inh | Spn PMK inh
CCOC(=O)N1CCN(Cc2nc3c(c(=O)n(C)c(=O)n3C)n2CCCc2ccccc2)CC1 | 1.03 | 4.0% | 1.08 | 5.0 | i | 7.0
CC(C)c1ccc2oc(-c3ccc(NC(=O)c4ncn[nH]4)cc3)nc2c1 | 1.08 | 8.0% | 3.56* | 12.0 | . | 4.0
COc1cc2[nH]c3c(=O)n(CCN4CCCCC4)cnc3c2cc1OC | 1.1 | 10.0% | 3.63* | 11.0 | . | 9.0
COc1ccc(NC(=O)Cn2nnc(-c3ccccc3NC(=O)c3ccco3)n2)cc1 | 1.01 | 7.0% | 2.14* | 0.0 | i | 9.0
COC(C)(C)[C@]12CC(O)(c3ccccc3)ON1[C@H]1CCCCC1N2O (some centres undefined) | 1.03 | 6.0% | 1.13 | 7.0 | i | 10.0
CCOc1ccccc1C(=O)Nc1ccc2nc(N3CCN(c4ncccn4)CC3)cc(C)c2c1 | 1.13 | 7.0% | 2.23* | 4.0 | . | 9.0
COc1ccc(S(=O)(=O)N2CC3C4C=CC(C4)C3C2)cc1 (centres undefined) | 1.02 | 5.0% | 1.1 | 0.0 | i | 16.0
CCOC(=O)c1cnc(-n2nc(C)cc2C)nc1NC1CCCCC1 | 1.02 | 6.0% | 2.05* | 8.0 | i | 10.0
CC12C=CC3(CN(Cc4ccccc4)C(=O)C3C1C(=O)NC1CC1)O2 (centres undefined) | 0.97 | 11.0% | 1.03 | 5.0 | i | 28.0*
O=C(c1cccc(OC(F)F)c1)N1CCN(c2ncccn2)CC1 | 1.02 | 4.0% | 1.13 | 0.0 | i | 13.0
COc1cccc2cc3c(=O)n(-c4ccccc4)nc-3oc12 | 0.97 | 19.0% | 0.29 | 7.0 | + | 4.0
CCCc1cc(=O)[nH]c(SCC(=O)c2cc(C)n(C(C)COC)c2C)n1 (centres undefined) | 1.03 | 8.0% | 1.09 | 10.0 | i | 13.0
Cn1nc(-c2ccc(Cl)cc2)c2cc(C(=O)NCCN3CCOCC3)sc21 | 1.1 | 8.0% | 2.13* | 5.0 | . | 10.0
Brc1ccccc1-c1nnc(-c2cccnc2)o1 | 1.03 | 0.0% | 1.1 | 0.0 | i | 0.0
CCOC(=O)CNc1c(-c2ccc(O)cc2)nc2ccccn12 | 1.08 | 8.0% | 3.69* | 1.0 | . | 15.0
CCC1Oc2ccc(C)cc2N(CC(=O)NCCN2CCCCCC2)C1=O (centres undefined) | 1 | 8.0% | 1.08 | 0.0 | i | 25.0*
Cc1cc(C)c2c(n1)nn1c(NCCN3CCOCC3)cc(C)nc21 | 1 | 5.0% | 3.82* | 5.0 | . | 5.0
CC(O)Cc1nsc(NC(=O)c2ccc(Br)o2)n1 (centres undefined) | 1.1 | 1.0% | 1.07 | 0.0 | i | 2.0
CCSc1ccccc1C(=O)NCc1ccc2c(c1)OCO2 | 1.05 | 3.0% | 1.14 | 8.0 | i | 0.0
CC1(C)CC(NC(=O)c2coc(=O)c(Br)c2)CC(C)(C)N1 | 1.2 | 14.0% | 2.1* | 13.0 | i | 7.0
Cc1ncoc1C(=O)Nc1nccs1 | 1.03 | 7.0% | 1.01 | 7.0 | i | 12.0
CCOc1cccc2cc(-c3nnc(NCc4ccco4)s3)c(=O)oc12 | 1.04 | 1.0% | 2.19* | 0.0 | i | 2.0
CCC(C)NC(=O)C1=C(C)C(=O)OC12CCC(C)CC2 (centres undefined) | 1.02 | 5.0% | 1.08 | 12.0 | i | 0.0
COC(=O)C1(C)Nc2ccccc2C(=O)N1c1ccccc1OC (centres undefined) | 1.06 | 15.0% | 2.09* | 5.0 | . | 25.0
O=C(NCC1CCCO1)c1ccc2c(=O)n(CCc3ccccc3)c(=O)[nH]c2c1 (centres undefined) | 1.06 | 9.0% | 1.39 | 4.0 | i | 20.0
CCOC(=O)c1cc(-c2nnc(-c3ccc(Oc4ccccc4)cc3)o2)c(C)nc1C | 0.99 | 4.0% | 1.34 | 24.0 | i | 2.0
CCOc1ccc(OCC)c(N=c2oc3c(C)ncc(CO)c3cc2C(N)=O)c1 | 1.01 | 2.0% | 0.97 | 1.0 | i | 4.0
COc1ccc(N=C(C)C2=C(O)COC2=O)cc1 | 1.08 | 6.0% | 1.04 | 8.0 | i | 6.0
CCOc1ccccc1N1CCN(Cc2cccc(OC)c2OC)CC1 | 1.06 | 17.0% | 1.06 | 49.0* | i | 2.0
Cn1c(C(=O)N2CCc3ccccc3C2)cc2c(=O)n3ccccc3nc21 | 1.07 | 7.0% | 5.05* | 0.0 | . | 13.0

Bioassay records as filed in PubChem BioAssay.
